Test [1] is described as follows: inhibitors of TNFa-induced NFkB p65 translocation, primary screen, imaging, HUVEC, MLSMR starter and 10KST1 sets (AID 438;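 active means inhibition above 20% together with a positive visual image hit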;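 further: compound added about 3h40 before a 20 min TNFalpha stimulation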;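 on inhibition: signal is the nuclear over cytoplasmic p65 intensity ratio per well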). The conditions noted are these: HUVEC TNFa-induced p65 nuclear translocation; cell count: measured here: nuclei count (cytotoxicity indicator), at 2.08 µM; inhibition: at 2 µM, stronger effect = higher value, 0% TNFa-plus-vehicle, 100% no-TNFa wells.
Test [2] can be described thus: inhibitors of mutant huntingtin aggregation, primary screen, imaging, exon1htt(103Q)mCFP cells, high-content imaging (AID 483;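 active means visual image review flags a hit and inhibition of aggregation exceeds 20%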;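 further: compound exposure lasted 3 days before fixation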;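 on nuclei count: percent of the per-plate median nuclei count of sample wells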). The conditions noted are these: exon1htt(103Q)mCFP cell line, aggregate imaging, at 2 µM; inhibition of aggregation: stronger effect = higher value; nuclei count: measured here: cell count, toxicity.
The nature of test [3]: inhibitors of E-selectin induction by TNFa, primary screen, imaging, HUVEC, immunofluorescence, MLSMR starter and 10KST1 sets (AID 487;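 active means visually confirmed hit in the image check and inhibition above 20%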;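 on inhibition: signal is fraction of cell area covered by stained E-selectin grains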;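 on nuclei count: 100% = median nuclei count of all wells on the same plate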). Particulars: HUVEC TNFalpha-induced E-selectin immunofluorescence imaging, at 2 µM; inhibition: stronger effect = higher value; nuclei count: measured here: cell number, toxicity.
Test [4] addresses Voltage-gated potassium channel subunit beta-2 (Rattus norvegicus) (UniProt P62483). Description: KvBeta enzyme negative modulators, primary screen, biochemical, NADPH fluorescence (AID 622;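 active means fluorescence slope higher than the sample average by over 3 SD, cut at about -0.22 in these data, passing the limit was not always enough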;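 further: slope of raw intensity against log time taken from 70 to 1610 s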). Particulars: recombinant KvBeta, 4-cyanobenzaldehyde reduction, at 10 µM, stronger effect = higher value.
Test [5] has the same target. Kind of test: KvBeta positive modulators, primary screen, biochemical, NADPH fluorescence (AID 623;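 active means NADPH fluorescence slope more negative than the mean of all samples by about 3 SD, 99.7% confidence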;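 further: fluorescence intensity change per second fitted from 20 to 320 s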). Particulars: Recombinant KvBeta, NADPH fluorescence decrease slope, 10 min; at 10 µM; stronger effect = lower value.
Test [6] concerns the target Alpha-2C adrenergic receptor (Homo sapiens) (UniProt P18825). Description: modulators of alpha2C/GIRK thallium flux, primary screen, cell-based, HEK293 alpha2C/GIRK1/2 (AID 624;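 active means fluorescence slope after compound addition differing from the mean of all screened samples at 99.7% confidence, in either direction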;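 further: slope of fluorescence ratio to pre-addition baseline per second over 15 to 24 s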). The conditions noted are these: thallium flux BTC fluorescence, at 10 µM, actives lie on both sides.
A short description of test [7]: inhibitors of Sendai virus-induced IRF3 signaling, primary screen, TLR/RLR signaling modifier project, cell-based, Sendai virus stimulus, luciferase, 10K MLSCN set (AID 602276).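 Further: firefly luciferase from ISG56 promoter only with Renilla not read in this screen; 0% = Sendai virus plus DMSO and 100% = medium plus DMSO without virus.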 The conditions noted are these: HEK293 RL24 IRF3 luciferase reporter, at 10 µM, stronger effect = higher value.
Test [8] in a line: inhibitors of poly I:C-induced TLR3 signaling, primary screen, cell-based, poly I:C stimulus, luciferase, 10K MLSCN set (AID 602277;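 active means inhibition of the reporter signal at or above 50%; inactive means inhibition below 50%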). Particulars: HEK293-TLR3 RL24 IRF3 luciferase reporter, at 10 µM, stronger effect = higher value. (In general: Reporter assays use an easily measured gene product as a stand-in for the process of interest.)

Calls of active or inactive are those of the source.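 How the source made its calls, unless noted: active means inhibition at or above 50% at 10 µM; inactive means inhibition below 50%.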

Sequence of Voltage-gated potassium channel subunit beta-2 (Rattus norvegicus) (P62483 whole entry, looked up): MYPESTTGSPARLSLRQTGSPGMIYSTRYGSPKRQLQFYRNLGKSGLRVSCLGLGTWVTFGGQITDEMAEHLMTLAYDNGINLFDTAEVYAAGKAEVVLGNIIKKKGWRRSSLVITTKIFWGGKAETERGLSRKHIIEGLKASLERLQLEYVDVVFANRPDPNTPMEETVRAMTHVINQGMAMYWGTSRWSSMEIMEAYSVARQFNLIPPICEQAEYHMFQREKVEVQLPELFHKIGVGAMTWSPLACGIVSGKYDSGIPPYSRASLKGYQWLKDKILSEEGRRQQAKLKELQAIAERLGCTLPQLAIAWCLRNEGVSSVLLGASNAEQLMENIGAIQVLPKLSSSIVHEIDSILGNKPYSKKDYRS
Sequence of Alpha-2C adrenergic receptor (Homo sapiens) (P18825 whole entry, looked up): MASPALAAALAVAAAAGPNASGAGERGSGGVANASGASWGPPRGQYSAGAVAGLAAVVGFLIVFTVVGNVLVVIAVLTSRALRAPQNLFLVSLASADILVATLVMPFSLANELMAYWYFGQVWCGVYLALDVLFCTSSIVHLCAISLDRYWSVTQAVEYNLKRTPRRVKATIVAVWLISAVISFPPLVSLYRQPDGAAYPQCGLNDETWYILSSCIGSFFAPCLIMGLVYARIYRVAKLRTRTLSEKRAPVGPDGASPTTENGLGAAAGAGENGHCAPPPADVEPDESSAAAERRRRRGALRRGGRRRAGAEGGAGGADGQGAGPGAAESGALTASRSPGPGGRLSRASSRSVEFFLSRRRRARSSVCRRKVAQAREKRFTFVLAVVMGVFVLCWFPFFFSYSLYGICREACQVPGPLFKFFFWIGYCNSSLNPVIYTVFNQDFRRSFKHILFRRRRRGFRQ

As usually defined, the inhibition is the drop in the measured response relative to a control, in per cent. In the case of `CCOC(=O)c1cnc(C(C)(C)C)[nH]c1=O`, in test [1], the cell count stood at 328. Besides, the inhibition is -6.5% (inactive) in test [1], -109% (inactive) in test [3], 10.2% (inactive) in test [7] and 17.4% (inactive) in test [8]. Besides, the inhibition of aggregation in test [2] is -6.3% (inactive). Also, the results for the nuclei count in test [2] and in test [3] were 109% and 142%, respectively. The fluorescence slope in test [4] is -0.318 (inactive). The NADPH fluorescence slope in test [5] is -4.2e-05 (inactive). In addition, the slope in test [6] was 0.00422 (inactive).
Turning to `CCOc1ccc(N(CC(=O)Nc2cccc(OC)c2)S(=O)(=O)c2c(C)noc2C)cc1`, the cell count in test [1] came out at 490. The inhibition in test [1] was -7.9% (inactive); in test [3] it was -27% (inactive); in test [7], 24.2% (inactive); in test [8], 22.1% (inactive). In addition, in test [2], the inhibition of aggregation is 18.7% (inactive). Moreover, the nuclei count in test [2] is 67%; in test [3], 109%. Also, the fluorescence slope in test [4] is -0.518 (inactive). In addition, in test [5], the NADPH fluorescence slope was -2.7e-05 (inactive). Further, the slope in test [6] is 0.00799 (inactive).
As to `CC(O)CN1C(=O)C(CC(=O)Nc2ccc(Cl)cc2)SC1=Nc1ccccc1` (stereo not drawn), the cell count in test [1] came out at 671. Besides, the inhibition in test [1] was -3.9% (inactive); in test [3] it was -16.8% (inactive); in test [7], 2.35% (inactive); in test [8] it was 11.1% (inactive). Moreover, in test [2], the inhibition of aggregation is -11.8% (inactive). The nuclei count in test [2] worked out at 119%; in test [3], 116%. In test [4], the fluorescence slope is -0.453 (inactive). In test [5], the NADPH fluorescence slope was -0.000376 (inactive). The slope in test [6] was 0.00536 (inactive).
On to `CC1CCN(c2nc3c(c(=O)[nH]c(=O)n3C)n2CCSc2ncccn2)CC1`, for which, in test [1], the cell count was 548. Also, the inhibition in test [1] is 0.8% (inactive); in test [3], -15.9% (inactive); in test [7], 8.83% (inactive); in test [8], 24.8% (inactive). In addition, in test [2], the inhibition of aggregation was -8.6% (inactive). Besides, the nuclei count came out at 83.9% in test [2] and 118% in test [3]. Moreover, in test [4], the fluorescence slope was -0.43 (inactive). In addition, the NADPH fluorescence slope in test [5] was -8.7e-05 (inactive). The slope in test [6] is 0.00584 (inactive).
Regarding `CCCNC(=O)NC(C(=O)OC)C12CC3CC(CC(C3)C1)C2` (stereo not drawn), the cell count in test [1] was 308. Also, the inhibition in test [1] is -6.2% (inactive); in test [3], -52.3% (inactive); in test [7] it was 12.2% (inactive); in test [8], 23.2% (inactive). The inhibition of aggregation in test [2] is 19.6% (inactive). In addition, the nuclei count in test [2] stood at 76.7%; in test [3], 123%. Besides, the fluorescence slope in test [4] was -0.321 (inactive). Also, the NADPH fluorescence slope in test [5] was -1.6e-05 (inactive). Besides, the slope in test [6] was 0.00242 (inactive).
With `O=C(Cn1c(=O)n(CC2CCCO2)c(=O)c2ccccc21)c1ccccc1` (stereo not drawn), the cell count in test [1] turned out to be 361. Further, the inhibition is 4.4% (inactive) in test [1], 4.5% (inactive) in test [3], 10.8% (inactive) in test [7] and 16.3% (inactive) in test [8]. The inhibition of aggregation in test [2] was 1.4% (inactive). Besides, the nuclei count in test [2] was 103%; in test [3] it was 111%. The fluorescence slope in test [4] was -0.51 (inactive). Further, the NADPH fluorescence slope in test [5] was -3.9e-05 (inactive). In addition, the slope in test [6] was 0.00589 (inactive).
In the case of `CCCN1C=CC(=C2C(=O)c3ccccc3C2=O)C=C1`, the cell count in test [1] is 418. Also, the inhibition in test [1] was 2% (inactive); in test [3], -7.6% (inactive); in test [7] it was 29.8% (inactive); in test [8] it was 89.4% (active). Also, in test [2], the inhibition of aggregation is 16.6% (inactive). Also, the nuclei count was 44.6% in test [2] and 111% in test [3]. In addition, the fluorescence slope in test [4] is -0.377 (inactive). The NADPH fluorescence slope in test [5] is -6.2e-05 (inactive). Further, the slope in test [6] is 0.00522 (inactive).
As to `Cc1ccc(NC(=O)c2ccccc2F)nc1`, in test [1], the cell count came to 336. In addition, the inhibition in test [1] was -8.1% (inactive); in test [3] it was -16.4% (inactive); in test [7], -16.7% (inactive); in test [8], -41.6% (inactive). For the same compound, in test [2], the inhibition of aggregation is 0.7% (inactive). In addition, the nuclei count in test [2] was determined as 123%; in test [3] it was 111%. The fluorescence slope in test [4] was -0.374 (inactive). For the same compound, the NADPH fluorescence slope in test [5] was -6.3e-05 (inactive). The slope in test [6] was 0.00526 (inactive).

(Values after PubChem BioAssay.)
